SMILES strings stand for the structures. The whole screen tested about 340,000 compounds, of which about 2,000 (0.59%) were called active. This excerpt belongs to a sample that is enriched for actives. Unmarked numbers belong to inactive results. Rule as the data show it: active = activation mostly above about 9.5% (no sharp cut-off); inactive = mostly below about 7.6%.

Here are results for 94 compounds from PubChem BioAssay AID504692 (The Scripps Research Institute Molecular Screening Center, 2011).

The target of this assay is 5-hydroxytryptamine receptor 5A (Homo sapiens) (UniProt P47898). Briefly: activation of human 5-HT5A receptor – cell-based, luminescence, full-deck HTS, counter-screen for OPRM1-OPRD1 heterodimer agonist project, primary screen (AID 504692).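 Also: 0% = cells with vehicle only and 100% = reference agonist.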 Particulars: HTR5A agonist assay, at 9.3 µM, hits give high values.
5-hydroxytryptamine receptor 5A (Homo sapiens), sequence (P47898 whole entry, looked up): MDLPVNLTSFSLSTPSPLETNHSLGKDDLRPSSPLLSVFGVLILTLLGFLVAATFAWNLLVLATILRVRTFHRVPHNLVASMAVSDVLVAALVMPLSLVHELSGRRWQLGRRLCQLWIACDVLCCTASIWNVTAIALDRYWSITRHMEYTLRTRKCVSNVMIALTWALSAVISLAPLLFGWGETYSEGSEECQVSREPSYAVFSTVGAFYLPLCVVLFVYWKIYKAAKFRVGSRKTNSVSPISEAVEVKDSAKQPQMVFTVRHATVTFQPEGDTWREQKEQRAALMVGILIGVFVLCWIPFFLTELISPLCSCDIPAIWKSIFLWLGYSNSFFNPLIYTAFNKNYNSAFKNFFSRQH
`O=C(NCC(F)(F)F)Nc1nnc(C(F)(F)F)s1`: the activation was 4%. For `CCOc1ccc(S(=O)(=O)NCCCn2ccnc2)cc1NC(C)=O` the value was 2.78%; for `O=C(Nc1ccc(Cl)cn1)c1ccc2c(c1)OCCO2`, 1.65%; for `O=C(/C=C/c1cccc([N+](=O)[O-])c1)NCCSCc1ccco1`, -1.08%. For `COc1ccc2c(c1)SC(C)CC2=O` (centres undefined) the value was 10.6% (active); for `CC[C@]12c3[nH]c4cc(CCC(=O)N(C)C)ccc4c3CCN1C(=O)[C@@H](CC(=O)NCCCn1ccnc1)C[C@@H]2C(=O)N1CCN(C(=O)C2CC2)CC1`, 2.93%.

`COc1ccc(OC)c(C2C3=C(N=c4s/c(=C\c5cccc(O)c5)c(=O)n42)c2ccccc2CC3)c1` (centres undefined): the activation is 13.5% (active). The value for `O=C(Nn1cnnc1)c1cc(Cl)ccc1Cl` was -1.93%; that for `CCOC(=O)c1[nH]c(C)c(C(=O)OCC(=O)N2c3ccccc3CC2C)c1C` (centres undefined) was -1.22%; that for `Cc1ccc(/C([O-])=C(/C(=S)NCc2ccco2)[n+]2ccccc2)cc1[N+](=O)[O-]` was 0.24%.

For `Cc1ccc2nc(-c3ccncc3)cc(C(=O)Nc3ccc4c(c3)OCCO4)c2c1`, the activation is 12.6% (active). The value for `O=C(CN(c1ccccc1)S(=O)(=O)c1ccc(Cl)cc1)Nc1ccccc1C(=O)N1CCCC1` was -0.02%. In the case of `CC(CNS(=O)(=O)c1ccc(Br)cc1)CN(C)C` (centres undefined), the activation is 0.38%.

`CNc1nnc(-c2ccco2)s1`: the activation is 15.4% (active). The value for `N=c1c2c3c(sc2ncn1CCCN1CCOCC1)CCCCC3` was 6.44%. For `CCOc1ncccc1C(=O)OCC(=O)N1c2ccccc2CC1C` (centres undefined) the value was -1.04%; for `CCc1c(C)c2c(C)[nH]nc2oc1=O`, 2.29%; for `N#CCCN(C(=O)COC(=O)c1ccc(S(=O)(=O)N2CCCCCC2)cc1)c1ccccc1`, -3.52%.

As to `Cc1cc(NC(=O)COc2ccc([N+](=O)[O-])cc2)no1`, the activation is -2.97%.

For `Cc1cc(OCCN2CCCC2)ccc1C(C)C`, the activation was 8.01%. For `O=C(COC(=O)CSc1nnc(-c2ccc(Cl)cc2)o1)Nc1cc(Cl)cc(Cl)c1` the value was 0.33%. For `COC(=O)c1cc(C(=O)OCC(=O)Nc2cc(C)on2)cc([N+](=O)[O-])c1` the value was 14.7% (active); for `COc1ccc(COC(=O)NC(C(=O)O)c2ccccc2)cc1` (centres undefined), -0.04%. In the case of `CCC(C)(C)NC(=O)CN(C(=O)CCC(=O)Nc1cc(C)ccn1)c1ccc2c(c1)OCCO2`, the activation is 2.5%. For `Cc1ccc(C(=O)O/N=C(\N)c2ccccn2)cc1Cl` the value was 4.33%.

`COc1cc(OC)c(-n2cc(-c3ccc(Cl)cc3)[nH]c2=O)cc1Cl`: the activation is 5.5%. For `CN(CCOc1ccc(Br)cc1)CC(=O)Nc1cccc(S(=O)(=O)NC2=NCCC2)c1`, the activation is 12.7% (active).

On to `CN(Cc1cccnc1)C(=O)c1cc(COc2ccc3ncccc3c2)on1`, for which the activation is 11.7% (active). Take `O=C(COc1ccccc1F)Nc1nc(-c2ccccn2)cs1`: the activation is -1.27%. For `O=C(OC12CC3CC(CC(C3)C1)C2)c1ccc(NCc2cc(O)ccc2O)cc1` the value was 21.4% (active); for `COc1cccc2cc(-c3cc(=O)oc4cc(C)c(O)cc34)oc12`, 1.11%; for `Clc1ccc(CN2CCCCCC2)cc1Cl`, 1.18%. Take `CS(=O)(=O)c1ccc2c(c1)SC1=NC(=O)/C(=C/c3ccco3)C(=N)N12`: the activation is 3.34%. The value for `O=C(NC1CCCC1)c1cc(-c2ccccc2)on1` was -5.2%; that for `Cc1ccc(C)c(NC(=O)CCC(=O)N/N=C2/CC(=O)CC(C)(C)C2)c1` was 0.95%. For `C=C(C)CSc1nnc(-c2ccc(C)cc2)n1N` the value was -0.48%; for `CN(CCC(=O)Nc1cc(S(=O)(=O)N(C)C)ccc1Cl)CC(=O)Nc1ccc(F)cc1`, 11.8% (active); for `O=C(Nc1cccc(S(=O)(=O)N2CCCC2)c1)c1cncc(Br)c1`, 0.81%.

Take `Cc1ccc(C(=O)N/C(=C\c2ccco2)C(=O)N2CCSCC2)cc1C`: the activation was 1.54%.

In the case of `COc1cc2c(cc1OC)C1C(=O)c3cc(OS(C)(=O)=O)c(OC)cc3C1N(C)C2=O` (centres undefined), the activation was -2.76%.

Turning to `COc1c(N2CCN(C(=S)Nc3ccccc3F)C(C)C2)c(F)cc2c(=O)c(C(=O)O)cn(C3CC3)c12` (centres undefined), the activation is -0.11%. Take `O=S(=O)(Nc1ccccc1Br)c1cccs1`: the activation was 8.11%. `CCOC(=O)c1c(NC(=O)NC(C)(C)C)sc2c1CCN(C)C2`: the activation was -2.16%. Turning to `OCC1(CO)CC2(C1)CC(CO)(CO)C2`, the activation was -2.41%. The value for `O=C(COC(=O)c1cccnc1Cl)NC(=O)NC1CCCCC1` was -1.43%; that for `O=C(Nc1ccc2c(c1)OCO2)C1CC1(Cl)Cl` (centres undefined) was 12.7%. The value for `O=C(c1cccnc1)N(Cc1ccccc1)C(=O)c1cccnc1` was 5.83%. The value for `O=C(CN1C(=O)C2C3C=CC(C3)C2C1=O)NCCc1ccccc1Cl` (centres undefined) was -1.28%; that for `CCN(CC)S(=O)(=O)c1cccc(NC(=O)c2ccc(S(=O)(=O)N3CCCC3)cc2)c1` was 13.2% (active); that for `CCc1ccc(NC(=O)CN2C(=O)COc3ccc(S(=O)(=O)N4CCCC4)cc32)cc1` was 0.59%. Take `OC(COCCC12CC3CC(CC(C3)C1)C2)CN1CCCCC1` (centres undefined): the activation is 3.12%. For `Cc1ccc(S(=O)(=O)NCCC(=O)NCc2ccc(Cl)cc2)cc1C` the value was -0.86%.

Turning to `Cc1cc(C)c(S(=O)(=O)NCC(c2ccc3c(c2)OCO3)N2CCOCC2)c(C)c1` (centres undefined), the activation is -4.07%. Regarding `CCOc1ccccc1NC(=O)CCS(=O)(=O)c1cccc2nsnc12`, the activation was 6.16%. For `Cc1ccc(S(=O)(=O)N(Cc2cccc([N+](=O)[O-])c2)C(=O)N2CCN(C)CC2)cc1` the value was 0.8%. The value for `O=C(NCc1ccccc1)C(=O)NCC1OCCN1S(=O)(=O)c1ccc(Br)cc1` (centres undefined) was 5.82%; that for `O=C(Nc1ccccc1Cl)O/N=C(/c1ccccc1)c1ccccn1` was 12.7% (active); that for `O=C(NC(Cc1c[nH]c2ccccc12)C(=O)O)/C(=C/c1ccco1)NC(=O)c1ccccc1` (centres undefined) was 0.55%.

With `Cc1ccc(C(=O)NC2CCN(C(=O)Nc3ccccc3Cl)CC2)cc1`, the activation was -0.54%. For `NS(=O)(=O)c1ccc(CNC(=S)NC(=O)c2ccco2)cc1` the value was -0.69%. Regarding `O=C(c1ccco1)N1CCN(Cc2cccc(C(F)(F)F)c2)CC1`, the activation was 4.8%. The value for `O=C(CCS(=O)(=O)c1cccc2nsnc12)N1CCN(c2ccccc2F)CC1` was 5.73%; that for `CCN(CC(=O)Nc1cccc(S(=O)(=O)N2CCCCC2)c1)Cc1ccccc1` was 15.5% (active); that for `CN(Cc1cnccn1)C(=O)c1cc(COc2cccc(C(F)(F)F)c2)on1` was 0.68%. Consider `CNC(=S)NNC(=O)c1sccc1OCc1ccccc1`, for which the activation is 6.65%. The value for `Cc1ccc(/C=C2\CCn3c2nc2cc(C(=O)O)ccc2c3=O)c(C)c1` was 14.2% (active). Take `COc1cccc(-n2c(SCC(=O)NC3CCCCC3)nc3n[nH]c(C)c3c2=N)c1`: the activation was 0.63%. The value for `CCOc1ccc2[nH]c(=O)c(CN(CCCO)C(C)=O)cc2c1` was 4.2%; that for `O=C(CNCc1cccs1)Nc1cc(S(=O)(=O)N2CCCC2)ccc1Cl` was -2.05%; that for `Cc1ccc(NC(=S)NC(NC(=O)Cc2cccc3ccccc23)C(Cl)(Cl)Cl)cc1` (centres undefined) was 26.7% (active).

Consider `CCc1cc2c(NC(Cc3ccccc3)C(=O)O)ncnc2s1` (centres undefined), for which the activation was -3.53%. For `CCN(CC)CCNC(=O)c1ccc(NC(=O)c2cc(-c3ccncc3)nc3ccccc23)cc1` the value was 2.22%.

Regarding `CCC(C)NC(=O)CCCc1ccccc1` (centres undefined), the activation was 14.8% (active). For `O=C(O)c1ccc2c(=O)n3c(nc2c1)/C(=C/c1ccc(OC(F)F)cc1OC(F)F)CC3` the value was -1.8%. The value for `COc1ccc(S(=O)(=O)Nc2cccnc2)c(Cl)c1Cl` was -1.41%; that for `CCCCN(CCCC)CCC(O)c1cc2c(Cl)cc(Cl)cc2c2cc(C(F)(F)F)ccc12` (centres undefined) was 5.23%; that for `CCOC(=O)c1cnc2sccn2c1=O` was 21% (active). For `NC(=O)c1ccc(N2CCOCC2)nc1`, the activation is 5.3%. The value for `COc1cc2c(-c3ccc4c(c3)OCO4)c(-c3ccsc3)oc(=O)c2cc1OC` was 15.3% (active); that for `CCC(C)OC(=O)C(C)Oc1ccc(-c2ccccc2)cc1` (centres undefined) was 3.02%; that for `COc1ccc(CCNC(=O)C(Sc2ccccn2)c2ccccc2)cc1OC` (centres undefined) was 2.72%. For `COc1ccc(CCNS(=O)(=O)c2cccc([N+](=O)[O-])c2)cc1` the value was 9%. The value for `Cc1cccc(NC(=O)CN2CCCN(S(=O)(=O)c3ccc(Br)s3)CC2)c1` was 0.97%; that for `Cc1cc(-c2ccc(C)c(S(=O)(=O)NC(C)Cc3ccco3)c2)on1` (centres undefined) was 11.8% (active); that for `NNC(=O)c1ccc(COCC(F)(F)C(F)F)cc1` was 8.26%. With `CC(C)(C)c1ccc(C(=O)N2CCC(C(=O)N3CCCCC3)CC2)cc1`, the activation is 5.42%.

`Cc1ccc(NC(=O)COc2ccc(/C=C3/NC(=O)NC3=O)cc2)cc1`: the activation was 1.1%. For `COc1cccc(/C=N/NC(=O)c2[nH]nc3c2CCc2ccccc2-3)c1O` the value was 18.3% (active); for `CCOc1cc(N2CCOCC2)c(OCC)cc1NC(=O)c1ccc(C)s1`, 0.66%; for `CCOc1ccc(CN2CCN(Cc3ccc(C)o3)CC2CCO)cc1` (centres undefined), -1.69%.

Turning to `Cc1ccc(S(=O)(=O)Nc2nc(CN3CCOCC3)nc3sc(C)c(C)c23)cc1`, the activation is 7.7%. `COc1ccc(S(=O)(=O)N2CCOC2CNC(=O)C(=O)NCc2ccncc2)cc1OC` (centres undefined): the activation was 1.9%. As to `CCNC(=S)N1CCC(c2nc3cc(C)c(C)cc3[nH]2)CC1`, the activation is 0.03%.

`CCCCCCCCCCOC(=O)Cn1c(COc2ccc(C)cc2)[n+](C)c2ccccc21`: the activation is 9.74% (active).
